± gives the standard deviation of the averaged measurements. The full ranking holds about 33,000 sequences; the median of “E-score (dimensionless, -0.5 to 0.5)” is about -0.046, and the highest 2% start at about 0.36. What follows is part of a selection rich in the highest values, with near analogues and random picks from the rest.
The sequences below were run on T1, SpTbr T-box DNA-binding domain (GST fusion) (assay: PBM E-score of 8-mer (E-score (dimensionless, -0.5 to 0.5)); Tbr is Tbrain of the sea star Patiria miniata (Pm) or the sea urchin Strongylocentrotus purpuratus (Sp); higher = stronger binding preference). Details: the construct has about 5 more residues each side.
T1 sequence: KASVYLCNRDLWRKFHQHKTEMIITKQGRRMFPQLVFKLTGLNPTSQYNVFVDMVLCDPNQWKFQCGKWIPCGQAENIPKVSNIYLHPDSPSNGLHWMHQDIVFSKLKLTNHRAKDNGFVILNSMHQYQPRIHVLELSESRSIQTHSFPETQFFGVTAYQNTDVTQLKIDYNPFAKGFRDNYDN
Method: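 Universal protein-binding microarray (Agilent AMADID 016060, 60-bp probes with a 35-bp variable region) incubated with 200 nM GST-fused Strongylocentrotus purpuratus Tbr T-box DNA-binding domain (residues 362-554) in PBS pH 7.5. Scored for every ungapped 8-mer (given with its reverse complement) as E-score (range -0.5 to 0.5; >0.45 counts as bound) and Z-score of median probe intensity. Two replicate arrays (datasets 1 and 2).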
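Note: protein at 200 nM in PBS on universal double-stranded arrays.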

Sequence | PBM E-score of 8-mer
AGAATCGC | 0.165 ± 0.045
AGAGTGTG | 0.375 ± 0.022
AGGTGTAC | 0.294 ± 0.0088
AGATCTCA | 0.098 ± 0.054
ACTGTTAG | 0.195 ± 0.048
AGTCTGGG | -0.278 ± 0.029
AGGCGACA | 0.37 ± 0.013
AATGTCAG | 0.0267 ± 0.006
GTGCGATA | 0.427 ± 0.0042
CGTGAGCA | 0.105 ± 0.039
CACTTGCA | 0.336 ± 0.012
AATCACAC | 0.457 ± 0.011
CAGATGCG | -0.139 ± 0.019
ATGGGGGC | -0.283 ± 0.021
CTTACTCC | -0.125 ± 0.049
GCTGTCAC | 0.326 ± 0.025
CGTGTGGA | 0.306 ± 0.0073
CAAGGTGC | 0.421 ± 0.0087
GATGTGAC | 0.273 ± 0.019
AAAAGTGG | 0.118 ± 0.11
ACACATCC | 0.388 ± 0.024
AGTTGCGA | 0.3999 ± 0.00081

Sequence | PBM E-score of 8-mer
CCTGTTAA | 0.168 ± 0.067
AGGCGCAT | -0.182 ± 0.024
GAGTTACC | 0.144 ± 0.011
TCTATCAA | -0.141 ± 0.0063
CTCGGGTC | -0.0239 ± 0.0073
GTCCACAA | 0.153 ± 0.039
ATACCTGG | 0.0363 ± 0.063
TCATTGGA | -0.0638 ± 0.031
GGTGAAAA | 0.126 ± 0.095
CCTCGCAG | 0.128 ± 0.0015
AACACTTA | 0.386 ± 0.031
ACGTGAGA | 0.3312 ± 0.0033
ATGCACGC | -0.0415 ± 0.12
CAGGTCAA | -0.18 ± 0.073
CGGAATGC | -0.214 ± 0.051
CCAGTATC | -0.199 ± 0.063
GCATTCTA | -0.293 ± 0.06
ATAAGTCA | -0.102 ± 0.017
AACACGTA | 0.317 ± 0.018
ATCGCAAA | 0.0887 ± 0.0029
GGGTGCCA | 0.3739 ± 0.003
CGCCACAG | 0.0527 ± 0.03

Sequence | PBM E-score of 8-mer
TCGTGTCA | 0.294 ± 0.0086
CTAGGTGC | 0.3603 ± 0.003
GCGCTACC | 0.295 ± 0.0067
GACCACCC | -0.0294 ± 0.0021
GTAGATAA | -0.151 ± 0.039
CAATCCTA | -0.0316 ± 0.041
GTGAGAGA | 0.339 ± 0.0054
CGTGTCAA | 0.4367 ± 0.0011
AGCGAAGA | 0.106 ± 0.019
AGGCGTGG | 0.321 ± 0.044
AGTGTTTA | 0.245 ± 0.062
ATCCTGTA | -0.104 ± 0.036
AATCTGAG | 0.0009 ± 0.0013
ACTGGACC | -0.203 ± 0.069
TAGACAGA | -0.0941 ± 0.02
CGCCACAA | 0.0762 ± 0.081
AGATGACG | 0.125 ± 0.029
CTGCGAAA | 0.342 ± 0.036
AACCATGG | -0.0415 ± 0.0021
AGTGTTAC | 0.3741 ± 0.0036
CAAGGTGG | 0.311 ± 0.015
GCCTCACA | 0.292 ± 0.0099

Sequence | PBM E-score of 8-mer
TCACCTAA | 0.301 ± 0.018
CAGTGCGG | 0.107 ± 0.0036
CTCTGGGC | -0.112 ± 0.012
CCGATAGG | 0.00486 ± 0.048
GGACCTCC | -0.327 ± 0.017
AGAGGTGC | 0.394 ± 0.014
GTCACCTA | 0.392 ± 0.017
CACACTCG | 0.426 ± 0.019
ACACGTCG | 0.372 ± 0.0071
AGGATGAT | -0.095 ± 0.066
CGGTGTGA | 0.456 ± 0.0098
AACTTAAT | -0.0641 ± 0.021
AACGTGCG | 0.32 ± 0.0051
GATCGCAC | 0.442 ± 0.0075
CCTCACAG | 0.149 ± 0.032
ATAGGCTG | 0.0188 ± 0.056
GGTTGACA | 0.382 ± 0.017
AGGTGTAT | 0.281 ± 0.011
AGTGACAT | 0.277 ± 0.056
CCCCTTAG | -0.184 ± 0.068
